# Measurements as given in ChEMBL document CHEMBL3988442, “University of Dundee, Small-Polar-MMV Screening Library” (2021).
# Hit rate of the full screen: of about 48,000 compounds, about 13,000 (27%) showed an effect of 50% or more. This is one part of the list.
# Tested on: Wolbachia pipientis
# Assay: Anti-Wolbachia Cell-Based Screen
# Type: functional
# Parameters: scale not given: in the data most compounds retested in dose-response had high values
# Conditions: 5 µM
row,SMILES,Percent Effect
1,Cc1cccc(N(CCC(N)=O)C(=O)c2cc(-n3cccn3)ccn2)c1,-21.32%
2,N#Cc1c(C2CCOC2)cc(-c2ccc(N3CCCCC3)cc2)nc1N (stereo not given),2.752%
3,Cc1cc(C(=O)N2CCOC(c3ccc(Cl)c(Cl)c3)C2)[nH]n1 (stereo not given),-12.35%
4,Cn1cc(CN2C[C@@H]3CCCO[C@@H]3[C@H](N3CCCC3=O)C2)cn1.O=C(O)C(F)(F)F,-11.94%
5,COc1c(CNC2CCN(c3ncccn3)CC2)c(C)nn1C,109.2%
6,COCCN1CCc2cc(C(=O)NC(C)C)c(NCC3CC3)nc2CC1.O=C(O)C(F)(F)F.O=C(O)C(F)(F)F,103.7%
7,CSCC(=O)N1CCC(c2nccn2Cc2cscn2)CC1,-14.72%
8,CCCNC(=O)C(C)Nc1cccc(Oc2ccc(C#N)cn2)c1 (stereo not given),-3.4%
9,Cc1ccccc1CN(C)C(=O)CCc1nc(-c2nnc[nH]2)no1,4.436%
10,CC(C)S(=O)(=O)CC(=O)NCC(Cc1ccc(F)cc1)C(N)=O (stereo not given),124.5%
11,CCN(CCn1cccn1)Cc1nc(-c2ccc(C)o2)oc1C,17.65%
12,CCN(C)C(=O)c1ccc(N2CCC(Oc3cccc(F)c3)CC2)nc1,-6.141%
13,CC(C)NC(=O)C1CN(C(=O)c2ccc(F)cc2)CC12CCOCC2 (stereo not given),19.27%
14,COc1ccc(C2CCCN2C(=O)Nc2ccc(OC)nc2)cc1 (stereo not given),2.775%
15,CC(C)c1noc(C(C)N2CCN(Cc3noc(C4CC4)n3)CC2)n1 (stereo not given),18.72%
16,COCCNCc1cc2ccc(C)c(C)c2[nH]c1=O,110.6%
17,c1csc(CCC2CCCCN2Cc2noc(C3CC3)n2)c1 (stereo not given),94.56%
18,COCC(=O)N1CCC(Cc2nccnc2-c2c(C)n[nH]c2C)C1 (stereo not given),109.3%

row,SMILES,Percent Effect
1,CNC(=O)[C@@H]1C[C@@H](n2cc(-c3ccc(Cl)cc3)nn2)CN1,111.1%
2,Cc1ccc(OCCC(=O)N(C)CCC#N)cc1C,-4.451%
3,CN1CCN(C2CCN(Cc3nnc(C(C)(C)C)o3)CC2)C1=O,116.2%
4,CNC(=O)NCC1CCC2(CCN(c3ncccn3)CC2)CO1 (stereo not given),88.92%
5,Cc1ccc(C(=O)Nc2ccc(OC3CCN(C)CC3)cc2)c(C)c1,4.12%
6,O=C(c1ccccn1)N1CCCC(c2nccn2Cc2ccncc2)C1 (stereo not given),-10.11%
7,Cn1nc2c(cc1=O)CN(Cc1nc(-c3ccoc3)no1)CC2,-6.043%
8,Cc1oc(C)c(C(=O)N2CCCN(Cc3cscn3)CC2)c1C,2.495%
9,Cn1cc(CNC2CCc3c(ccc(=O)n3Cc3cccnc3)C2)cn1.O=C(O)C(F)(F)F.O=C(O)C(F)(F)F (stereo not given),105.5%
10,CCC(=O)N1CCCCC1c1nc(CN(C)C(C)=O)cc(N(C)C)n1 (stereo not given),86.02%
11,O=C(O)C(F)(F)F.O=S1(=O)NC[C@H]2CCN(Cc3ccccc3)CC[C@H]21,-3.468%
12,CCS(=O)(=O)N1Cc2nccn2CC(Cn2nc(C)nc2C)C1 (stereo not given),6.553%
13,Cc1occc1C(=O)N(CCN(C)C)Cc1ccccn1,-8.298%
14,CC(C)(C)OC(=O)N1CCCc2ccc(NCc3ncc[nH]3)cc21,1.363%
15,Cc1cccc(COc2ccc(C(C)N)cc2)c1.Cl (stereo not given),108.7%
16,COc1ccc(NC(=O)CCC(C)C)c(N2CCN(C(C)=O)CC2)n1,-1.669%
17,Cl.Cl.O=C([C@H]1CCCN1)N1CC2(CCNCC2)c2cc(Cl)ccc21,99.27%
